Measured potencies and affinities stand elsewhere. Activity calls are given as the source filed them.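 How the source made its calls: active means viability falls with dose and fitted half-maximal concentration is at most ten times the top valid dose; inconclusive means flat partial loss of 30 to 70 percent, or poor fit; inactive means flat within 30 percent, too weak, or rising signal.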
Test: BJeHLT cell viability loss – BJeHLT cells, dry powder, counter-screen for Ras selective lethality project, dose response (AID 493052)

For `COCC(=O)N(c1ccc(OC)c(Cl)c1)C(C(=O)NCCc1ccccc1)c1cccs1` (stereo not given), the outcome was “inactive”.

In the case of `O=C(c1[nH]ncc1[N+](=O)[O-])N1CCN(C(c2ccccc2)c2ccccc2)CC1`, the outcome is reported as “inactive”.

For `COc1ccc(N(C(=O)CSc2ncccn2)C(C(=O)NCCc2ccccc2)c2cccs2)cc1Cl` (stereo not given), the outcome was “inactive”.

With `COc1ccc(N(C(=O)CO)C(C(=O)NCCc2ccccc2)c2cccs2)cc1Cl` (stereo not given) the outcome was “inactive”.

With `CCC(=O)N(c1ccc(OC)c(Cl)c1)C(C(=O)NCCc1ccccc1)c1cccs1` (stereo not given) the outcome was “inactive”.

From PubChem BioAssay AID493052 (Broad Institute, 2011)
